In the library only some 8.5% were active in any assay of this set; here they are far more common.
KDM4E inh – JMJD2E (human) inhibition; B2RXH2; JMJD2E catalytic domain, FDH-coupled NADH fluorescence (FDH is formaldehyde dehydrogenase); Potency, µM (series often up to 57.1 µM), for the others: at the highest dose activity change, negative = inhibition, hits mostly inhibitors; 1.6% of 230,000 active; AID 2147;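 note: potency is the fitted concentration of half-maximal effect; 0% = wells with enzyme and -100% = buffer wells without enzyme; nearly all actives have a fitted effect of over 50% in size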
Sfp inh – Sfp phosphopantetheinyl transferase inhibition; Potency, µM, inactives show largest response in the series, negative = inhibition, hits mostly inhibitors; 3.5% of 310,000 active; Q9F4F7; Biochemical Sfp PPTase activity, qHTS; active = well fitted curve in the direction sought with a large enough effect; inconclusive = small, poorly fitted or top-dose-only effect, or another doubt; inactive = no such curve, though single readings can be large; an effect the other way counts as inactive or inconclusive;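 note: the enzyme is Sfp with the accession as filed and its product quenches rhodamine fluorescence; potency is the fitted concentration of half-maximal effect; 0% = enzyme reaction without inhibitor and -100% = no enzyme wells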
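Step 1, compound plus 15 nM Sfp-PPTase, 15 min, room temperature. Step 2, add rhodamine-CoA (5 uM) and BHQ-2-YbbR (12.5 uM). Step 3, read 525/598 nm fluorescence at 0 and 30 min.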
Coupling enz – inhibits coupling enzyme system, counter-screen for aldolase hits. coupling enzyme system counterscreen, AmpLite Red fluorescence. activity change, negative = inhibition, % at 58.2 µM, hits read low. 0.67% of 290,000 active. AID 2472; in the data active = activity change below about -30%
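Fluorescence at 525 nm excitation and 598 nm emission measured inhibition of the coupled detection system without aldolase. Compounds (at 57.5 uM final) were preincubated 10 min at room temperature with coupling enzyme reagent before a 20 min substrate/AmpLite Red step.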
RGS12 GoLoco inh – blocks human Gai1 binding to RGS12 GoLoco peptide, red readout. 0.44% of 230,000 active. Gai1:RGS12 GoLoco peptide FP, rhodamine, 10 min. Potency, µM (doses to about 61.6 µM), for inactives: at the highest dose activity, negative = inhibition, hits mostly inhibitors. AID 880; active = well fitted inhibition curve with a large enough effect, not every such curve was filed as active; inactive = no such curve, though single readings can be large or run the other way; note: potency is the fitted concentration of half-maximal effect; nearly all actives have a fitted effect of over 30% in size
NPSR antagonist – neuropeptide S receptor (human) antagonism, cAMP. Potency, µM (highest dose often 38.3 µM), for inactives: at the top dose activity change, negative = inhibition, actives largely listed as inhibitors. AID 1461. 1% of 220,000 active. CHO-NPSR cells, cAMP TR-FRET, antagonist mode; active = well fitted curve in the direction sought with a large enough effect; inconclusive = small, poorly fitted or top-dose-only effect, or another doubt; inactive = no such curve, though single readings can be large; an effect the other way counts as inactive or inconclusive; note: potency is the fitted concentration of half-maximal effect; nearly all actives have a fitted effect of over 50% in size
Target sequence (Q6W5P4 whole entry, looked up): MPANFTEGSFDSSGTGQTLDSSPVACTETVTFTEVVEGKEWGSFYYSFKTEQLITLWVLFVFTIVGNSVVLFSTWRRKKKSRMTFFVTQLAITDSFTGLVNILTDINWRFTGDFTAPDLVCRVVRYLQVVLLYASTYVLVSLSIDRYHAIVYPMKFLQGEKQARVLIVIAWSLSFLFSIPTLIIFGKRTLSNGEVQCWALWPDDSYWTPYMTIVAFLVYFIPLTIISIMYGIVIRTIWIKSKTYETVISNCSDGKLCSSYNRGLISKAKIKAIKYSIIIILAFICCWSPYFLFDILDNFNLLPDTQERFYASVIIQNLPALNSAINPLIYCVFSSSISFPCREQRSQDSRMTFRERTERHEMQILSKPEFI
ALDH1A1 block – ALDH1A1 (human) enzyme inhibition | AID 1030 | Potency, µM (top dose mostly 75.3 µM), without a hit: at the highest dose activity, negative = inhibition, most hits filed as inhibitors | P00352 | 7.3% of 220,000 active | Purified ALDH1A1, NADH fluorescence, propionaldehyde substrate;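 note: potency is the fitted concentration of half-maximal effect; plate controls were no enzyme wells and a reference inhibitor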
The depositor's hits bear a star; ? = inconclusive; nt = not tested or not shown; ! = not active in a repeat; [ ] = dose if it differs, or a comment. Unless noted, calls come from the whole dose curve; as a rule, active = well fitted inhibition curve with a large enough effect (not every such curve was filed as active); inconclusive = small, poorly fitted or top-dose-only effect, or another doubt; inactive = no such curve, though single readings can be large or run the other way. Unless noted, % is set by controls: 0 for no effect and ±100 for the full control effect.

SMILES | KDM4E inh | Sfp inh | Coupling enz | RGS12 GoLoco inh | NPSR antagonist | ALDH1A1 block
COCCCNC(=O)/C=C1\Sc2ccccc2N(Cc2ccccc2F)C1=O | ? | 9% | -1 | -5% | -12% | ?
COc1ccccc1-c1nccc(Nc2ccc(F)cc2)n1 | nt | 1% | -1 | 16% | nt | -7%
COc1ccccc1-c1cncnc1NCc1cccnc1 | -9% | ? | 5 | -5% | nt | -1%
CCCN(CCC)C1CC(=O)N(Cc2ccccc2)C1=O (stereo unspecified) | -7% | ? | 2 | -5% | -10%[46.1 µM] | 11µM*
COc1ccc(Cc2nn3c(-c4cc(OC)c(OC)c(OC)c4)nnc3s2)cc1 | -7% | -58% | 2 | 13% | 10%[46.1 µM] | 11µM*
O=C(Nc1nc(-c2ccccc2)c(C(=O)c2ccccc2)s1)c1ccc(S(=O)(=O)N2CCCC2)cc1 | -13% | 1% | 7 | -3% | 6.3µM* | 5%
Cc1c(C)n(CCCN(C)C)c2ncnc(Nc3ccc(F)cc3)c12 | nt | 2% | -4 | nt | nt | nt
COc1ccc2c(c1)c(C(=O)N/N=C/c1cccc(Br)c1)c(C)n2C | -1% | -2% | -45* | 11% | -39% | nt
CSc1nnc(-c2cc[n+](C)cc2)n1CCO | -8% | -1% | -3 | -33% | 13% | 9%
Cc1ccc(O)c(/C=N/NC(=O)c2[nH]ncc2Br)c1 | 3.2µM* | 0% | 1 | 15% | -14% | 7%
CCOC(=O)CC(=O)CSc1nccc(-c2cccnc2)n1 | -14% | 56µM* | 0 | 7% | 5% | nt
CN(C)c1ccc(C(=S)N2CCCCCC2)cc1 | -6% | 45µM* | -2 | 4% | -15%[46.1 µM] | ?
CSc1nnc(C2CCN(CC(=O)Nc3ccccc3N3CCOCC3)CC2)n1C(C)C | nt | 15% | 0 | nt | nt | nt
CCOC(=O)CC(C(=O)OCC)P(=O)(c1ccccc1)c1ccccc1 (stereo unspecified) | 8% | 16% | -3 | 4% | -7%[46.1 µM] | 10µM*
O=S(=O)(NCCc1ccccc1)c1cccc2cccnc12 | 11% | 9% | -3 | 0% | 5% | 4%
O=C(c1cccc(F)c1)N1CCC2(CC1)CN(c1cccc(-c3ccccc3)c1)C2 | nt | -15% | -3 | -1% | nt | ?
CC(=O)Nc1ccc(-c2nnc(SCC(=O)Nc3ccc4c(c3)oc3ccccc34)n2C)cc1 | -7% | -3% | 2 | 22% | -11%[46.1 µM] | 0.4µM*
Cc1ccc(OCCCCn2cnc3ccccc32)cc1 | -6% | 40µM* | -8 | 3% | -39% | -3%
CNCc1ccccc1Sc1ccc(OC)c(OC)c1 | -1% | 4% | 1 | 0% | -4%[46.1 µM] | 11%
N#Cc1c(NC(NC(=O)c2ccco2)C(=O)c2ccccc2)sc2c1CCCC2 (stereo unspecified) | ? | 20µM* | -1 | -8% | -29%[46.1 µM] | ?
Cc1sc(NC(=O)c2cccs2)nc1-c1ccccc1 | 1% | 15% | -2 | nt | ? | -5%
N#C/C(=C/c1cn(CC(=O)O)c2ccccc12)C(=O)Nc1ccccc1 | ? | 10% | 0 | 60% | 6% | 25µM*
Cc1cc(C)nc(N2CCN(C(=O)CCC(=O)Nc3nnc(C(C)C)s3)CC2)n1 | ? | -7% | 4 | 5% | 4% | nt
CCc1cccc(NC(=O)CSC2=NS(=O)(=O)c3ccccc32)c1 | 4% | 14µM* | 5 | -32% | -22%[46.1 µM] | ?
O=C(O)c1cc(S(=O)(=O)N2CCN(C(c3ccccc3)c3ccccc3)CC2)ccc1Cl | nt | -22% | 13 | nt | nt | nt
CC1CC(C)CN(CCCNC(=O)c2ccc3c(c2)ncn3C2CCCC2)C1 (stereo unspecified) | nt | 5% | -2 | nt | nt | nt
O=C(Nc1cccc(S(=O)(=O)N2CCCCC2)c1)c1ccc2c(=O)n3c(nc2c1)CCCCC3 | -3% | -20% | -1 | nt | ? | 2.5µM*

Screening data (PubChem BioAssay)
